Reference: PubChem BioAssay AID1347131 (National Center for Advancing Translational Sciences (NCATS), 2019)
Screen size: about 410,000 compounds; about 2,000 (0.49%) were called active. Inconclusive results (about 8%) are left out. Calls follow the shape of the full dose curve; tested in HEK293 reporter line. The entries come from a sample that favours actives as a whole. Entries that show only a call come without a potency.

assay: qHTS Assay for Foot and Mouth Disease Virus Antivirals: Primary Screen against the MLPCN compound library; settings: FMDV antiviral cell-based qHTS; series mostly up to 57.9 µM; also: nearly all actives have a fitted effect of over 55% in size
Potency is read from the fitted curve at half-maximal effect.

Row | Compound | Potency
1 | Cc1ccccc1CS(=O)(=O)c1ccc(C(=O)N2CCOCC2)cc1[N+](=O)[O-] | inactive
2 | O=C(CN1CCN(S(=O)(=O)c2ccc(Cl)cc2)CC1)Nc1ccc2c(c1)OCCO2 | inactive
3 | C[C@H](NC(=O)c1ccc(C(C)(C)C)cc1)C(=O)N1CCN(C/C=C/c2ccccc2)CC1 | inactive
4 | COc1ccc(CCNC(=O)/C(C#N)=C/c2ccc(OCC(=O)NCC3CCCO3)cc2)cc1OC (stereo unspecified) | inactive
5 | CCC(C)c1ccccc1OCCCCN1CCCC1 (stereo unspecified) | inactive
6 | COC(=O)c1ccc(COc2ccc(/C=N/NC(N)=S)cc2)o1 | inactive
7 | O=C(Nc1sc2c(c1C(=O)Nc1ccc(Cl)cc1)CCCC2)c1cccs1 | inactive
8 | COc1cc(NS(=O)(=O)c2ccc(C)cc2C)cc(OC)c1OC | 20 µM (active)
9 | COc1cccc(N2CCN(C(=O)c3ccc4c(Cl)c5c(nc4c3)CCCC5)CC2)c1 | inactive
10 | COc1ccc(S(=O)(=O)Nc2nc3ccccc3s2)cc1 | inactive
11 | COc1cc(CNCc2ccccn2)ccc1OCc1ccccc1Cl | inactive
12 | COC(=O)C1=C(C)N(c2cccc3ccccc23)C(=O)C1 | inactive
13 | CC(C)Oc1ccc(C(=O)Nc2nc3c(s2)CC(C(C)(C)C)CC3)cc1 (stereo unspecified) | inactive
14 | Cc1[nH]n(-c2ccc(F)cc2)c(=O)c1/C=N/c1sc2c(c1C#N)CCCC2 | inactive
15 | Cc1ccc(-c2nc(C)c(C(=O)O)s2)cc1 | 25.1 µM (active)
16 | COc1cc(NC(=O)c2ccc3oc(=O)c(S(=O)(=O)c4ccccc4)cc3c2)cc(OC)c1 | inactive
17 | Cc1ccc(S(=O)(=O)Cc2cc(F)c([N+](=O)[O-])cc2[N+](=O)[O-])cc1 | 15.8 µM (active)
18 | CCOc1cc(/C=N/Nc2cc(C)nc(-n3nc(C)cc3C)n2)ccc1O | inactive
19 | CCOC(=O)C1=C(C)Nc2ccccc2N=C1NC(=O)c1oc2ccccc2c1COC | inactive
20 | CC1=CN2C(=N)/C(=C/c3ccco3)C(=O)N=C2S1 | 12.6 µM (active)
21 | COc1cc2c(cc1OC)CN(C(=O)c1cc(Cl)nc(Cl)c1)CC2 | inactive
22 | Cc1ccc(-n2ncc3c(N4CCN(c5ccc(F)cc5)CC4)ncnc32)cc1 | inactive
23 | Cc1cc(C)cc(NC(=O)c2ccc(N3C(=O)C4CCCCC4C3=O)cc2)c1 (stereo unspecified) | inactive
24 | Clc1ccc(-c2cn3cc(Br)ccc3n2)cc1Cl | 14.1 µM (active)
25 | CC(=O)c1cccc(NS(=O)(=O)c2ccc(N/C=C\C(=O)c3ccc(C)cc3)cc2)c1 | inactive
26 | Cc1ccc(C(=O)Cn2c3c(sc2=N)CCCC3)cc1 | 7.94 µM (active)
